Source: PubChem BioAssay AID1845224 (National Center for Advancing Translational Sciences (NCATS), 2023)
Results filed as inconclusive are left out. Calls of active or inactive are those of the source. Calls follow the shape of the dose curve; as a rule, active = well fitted curve in the direction sought with a large enough effect; inconclusive = small, poorly fitted or top-dose-only effect, or another doubt; inactive = no such curve, though single readings can be large or run the other way.

tested on: NanoLuc luciferase (engineered Oplophorus gracilirostris luciferase); test: Confirmatory Nanoluciferase (NLuc) qHTS assay for identification of artifact compounds.; settings: secreted NLuc in S16 cell medium, luminescence, 5 min; series mostly up to 39 µM
Summary of the method: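 Compounds were preincubated 15 min at room temperature with diluted secreted NanoLuc from S16 cell medium, then read by luminescence 5 min after Nano-Glo substrate. Percent inhibition versus DMSO and no-enzyme controls fitted by 4-parameter Hill curve.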

Potency, inactive:
COc1ccc(OC(=O)c2nc(SCc3ccccc3F)ncc2Cl)cc1
CCOC(=O)c1cccc(NC(=O)c2ccc3snnc3c2)c1
Oc1ccc(-c2csc(-c3ccc(F)cc3)n2)c(O)c1
C[C@H](CCC(=O)O)[C@H]1CCC2C3CC[C@@H]4C[C@H](O)CC[C@]4(C)C3CC[C@@]21C (stereo partly specified)
Cc1ccc(C(=O)Nc2nc(-c3ccccc3)ns2)cc1
O=C(NCCC1=CCCCC1)c1ccc2c(c1)N(Cc1cccc(Cl)c1)C(=O)c1ccccc1S2=O (stereo unspecified)
CCOC(=O)c1c(S(=O)(=O)N2CCCC(C(=O)NCc3ccc(F)cc3)C2)c(C)n(CC)c1C (stereo unspecified)
CCOc1ccc(OCC)c(NS(=O)(=O)c2c(C)[nH]c(=O)[nH]c2=O)c1
CCOC(=O)c1c(C)[nH]c(CCC(=O)NCCCN2CCN(c3ccc(F)cc3)CC2)c1C
COc1ccc(NC(=O)CSc2c3c(nc4ccccc24)CCC3)cc1Cl
Cc1ccc(S(=O)(=O)N2CCN(c3nc(-c4cccs4)nc4cccnc34)CC2)cc1
OCC(O)C(O)C(OC1OC(CO)C(O)C(O)C1O)C(O)CO (stereo unspecified)
COc1cccc(C(=O)Nc2ccccc2-c2nnc(-c3ccc(C(C)(C)C)cc3)o2)c1
COc1ccc(NC(=O)Cn2c(=O)n(CCc3ccccc3)c(=O)c3c4c(sc32)CCCC4)cc1
COc1ccc(Cn2c(CCC(=O)Nc3cc(C)cc(C)c3)nc3cccnc32)cc1
O=C(OCC#CCSc1nnc(-c2ccc3ccccc3c2)o1)c1ccsc1
Cc1ccc(C(=O)Nc2onc3c2CCCC3)cc1
COc1ccc(-n2nc(C(=O)Nc3cccc(C)n3)c3c4ccccc4n(C)c3c2=O)cc1
Cc1ccc(NC(=O)c2ccc(Br)cc2)c(C(=O)c2ccccc2)c1
CC(=O)N1CCC(N(Cc2ccco2)C(=O)Nc2ccc(C)c(Cl)c2)CC1
COc1ccc(NC(=O)c2cnn3c(-c4ccccc4)cc(C)nc23)cc1
O=C(Nc1ccc(Br)cc1)c1cccc(C(=O)Nc2ccc(Br)cc2)c1
CC(=O)Nc1ccc(Nc2nc3ccc(C)cc3n3nnnc23)cc1
Clc1ccc(CNc2cc(-c3ccc4c(c3)OCO4)ncn2)cc1
CSc1ccc2nc(Nc3nnc(-c4cccs4)o3)sc2c1
CCOc1ccccc1NC(=O)Cn1c(=O)n(CCCC(=O)NCc2ccc(C)cc2)c(=O)c2ccccc21
O=C(COc1ccc(Cl)cc1)Nc1ccc2nc(SCC(=O)N3CCCC3)sc2c1
CC(Sc1oc(-c2cccs2)nc1S(=O)(=O)c1ccccc1)c1ccccc1 (stereo unspecified)
Cc1ccc(CSc2ncccc2C(=O)O)cc1
Cc1cccc(-c2noc(-c3ccc(NCc4ccco4)c([N+](=O)[O-])c3)n2)c1
CC(=O)S[C@H]1CC2=CC(=O)CC[C@@]2(C)[C@H]2CC[C@@]3(C)[C@H](CC[C@]34CCC(=O)O4)[C@@H]12
